Laboratory results taken from PubChem BioAssay.
Active and inactive are the calls of the source. Unless noted, no rule for the calls is given here.

Assays:
[1] = compounds binding Alexa647 anti-His antibody – biochemical, small-molecule microarray, 635 nm fluorescence, artefact control for SMM control protein annotation, primary screen (AID 1128); settings: higher = more signal;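 also: score merges feature fluorescence with signal-to-noise for each printed compound spot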
[2] = system: Human papillomavirus type 1a E7 protein (residues 1-88); assay: HPV1a E7 small-molecule binders, primary screen, biochemical, small-molecule microarray, residues 1-88, 635 nm (AID 1129); settings: small-molecule microarray binding, fluorescence 635 nm; higher = more signal
[3] = target: Focal adhesion kinase 1 (Homo sapiens) (UniProt Q05397); assay: PTK2 protein binding on printed compound slides – biochemical, small-molecule microarray, 635/667 nm fluorescence, BSA, DTT, primary screen (AID 1130); settings: 635 nm fluorescence, higher = more signal;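 also: composite of spot emission at 667 nm and signal to noise over triplicate slides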
Sequence of Focal adhesion kinase 1 (Homo sapiens) (Q05397 whole entry, looked up): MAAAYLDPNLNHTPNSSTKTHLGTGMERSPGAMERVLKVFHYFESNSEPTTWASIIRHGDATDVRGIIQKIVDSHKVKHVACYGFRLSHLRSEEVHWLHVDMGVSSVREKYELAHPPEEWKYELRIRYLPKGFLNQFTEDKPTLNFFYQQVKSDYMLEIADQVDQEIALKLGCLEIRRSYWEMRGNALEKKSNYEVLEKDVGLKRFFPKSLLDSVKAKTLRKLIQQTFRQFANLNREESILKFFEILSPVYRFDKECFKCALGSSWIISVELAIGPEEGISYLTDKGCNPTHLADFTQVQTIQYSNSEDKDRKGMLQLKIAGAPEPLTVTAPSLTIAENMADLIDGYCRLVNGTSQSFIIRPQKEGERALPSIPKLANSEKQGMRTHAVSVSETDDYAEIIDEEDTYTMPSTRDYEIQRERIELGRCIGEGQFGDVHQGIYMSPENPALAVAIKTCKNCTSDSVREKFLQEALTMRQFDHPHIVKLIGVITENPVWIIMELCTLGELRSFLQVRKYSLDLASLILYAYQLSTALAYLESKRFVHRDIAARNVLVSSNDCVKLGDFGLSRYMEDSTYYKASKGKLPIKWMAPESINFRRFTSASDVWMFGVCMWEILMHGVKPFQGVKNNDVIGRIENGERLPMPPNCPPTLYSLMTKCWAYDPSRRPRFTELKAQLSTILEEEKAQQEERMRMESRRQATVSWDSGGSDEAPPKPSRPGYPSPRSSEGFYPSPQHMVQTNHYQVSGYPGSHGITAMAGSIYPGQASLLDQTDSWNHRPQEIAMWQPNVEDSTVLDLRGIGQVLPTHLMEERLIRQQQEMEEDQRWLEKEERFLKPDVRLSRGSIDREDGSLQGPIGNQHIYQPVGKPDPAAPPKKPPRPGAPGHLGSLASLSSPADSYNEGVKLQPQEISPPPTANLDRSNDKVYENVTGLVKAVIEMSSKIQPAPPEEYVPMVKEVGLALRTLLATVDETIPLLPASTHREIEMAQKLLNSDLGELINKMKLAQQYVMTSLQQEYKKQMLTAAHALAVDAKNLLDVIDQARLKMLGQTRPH

[4] = system: Fibrinogen (Alexa647-labelled); assay: Alexa647-fibrinogen binding to printed small molecules – biochemical, small-molecule microarray, 635/667 nm fluorescence, artefact control for SMM control-protein annotation, profiling panel (AID 1131); settings: fibrinogen-A647 binding fluorescence, higher = more signal;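 also: z-score merges 667 nm fluorescence with per-spot signal-to-noise over triplicate slides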
[5] = target: Follistatin (Homo sapiens) (UniProt P19883); assay: FST protein binding to printed compounds – biochemical, small-molecule microarray, 635/667 nm fluorescence, primary screen (AID 1132); settings: 635 nm fluorescence, higher = more signal
Sequence of Follistatin (Homo sapiens) (P19883 whole entry, looked up): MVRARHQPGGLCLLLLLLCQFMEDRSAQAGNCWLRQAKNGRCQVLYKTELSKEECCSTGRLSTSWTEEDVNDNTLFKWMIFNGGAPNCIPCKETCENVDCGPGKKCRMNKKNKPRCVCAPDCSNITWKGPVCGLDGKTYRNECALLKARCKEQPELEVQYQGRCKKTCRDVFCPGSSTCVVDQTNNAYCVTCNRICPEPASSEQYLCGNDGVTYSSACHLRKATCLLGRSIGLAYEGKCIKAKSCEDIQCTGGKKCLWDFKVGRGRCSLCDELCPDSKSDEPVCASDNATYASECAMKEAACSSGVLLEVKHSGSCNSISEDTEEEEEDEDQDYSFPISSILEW

[6] = target: Fibroblast growth factor 2 (Homo sapiens) (UniProt P09038); assay: basic fibroblast growth factor binding to printed compounds – biochemical, small-molecule microarray, 635/667 nm fluorescence, primary screen (AID 1133); settings: FGF2, fluorescence 635/667, higher = more signal
Sequence of Fibroblast growth factor 2 (Homo sapiens) (P09038 whole entry, looked up): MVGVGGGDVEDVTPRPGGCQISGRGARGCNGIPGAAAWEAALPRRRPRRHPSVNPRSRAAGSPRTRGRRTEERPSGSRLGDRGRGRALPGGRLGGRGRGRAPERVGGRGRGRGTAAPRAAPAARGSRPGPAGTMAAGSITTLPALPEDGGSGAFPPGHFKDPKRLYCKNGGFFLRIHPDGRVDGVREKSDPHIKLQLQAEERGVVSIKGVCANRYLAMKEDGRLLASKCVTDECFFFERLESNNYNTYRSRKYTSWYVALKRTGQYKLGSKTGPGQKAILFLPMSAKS

[7] = JC-1 mitochondrial potential readout, lung cancer cells – cell-based, A549, JC-1 fluorescence, basal, 24 h, 100 nL, profiling panel (AID 1138); settings: higher = more signal;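 also: A549 lung adenocarcinoma cells under basal conditions with no added stimulus; test concentration not given here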
Lefty1 = Lefty1 protein binding to printed compounds – biochemical, small-molecule microarray, 635/667 nm fluorescence, primary screen (AID 1139); settings: fluorescence 635/667, higher = more signal
[8] = system: wheat germ agglutinin (Triticum aestivum), Alexa647-labelled; assay: Alexa647-WGA lectin binding to printed small molecules – biochemical, small-molecule microarray, 635/667 nm fluorescence, artefact control for SMM control-protein annotation, profiling panel (AID 1140); settings: WGA-A647 binding, 635 nm fluorescence, higher = more signal;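 also: score merges 667 nm feature emission with signal to noise over triplicate slides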
[9] = target: Luciferin 4-monooxygenase (Photinus pyralis) (UniProt P08659); assay: inhibition of purified Photinus pyralis luciferase – biochemical, luminescence, purified enzyme, 2006 set, primary screen (AID 1141); settings: purified firefly luciferase, SteadyGlo luminescence, 30 min; higher = more signal, called active from +8 up or from −8 down;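 also: cell-free assay with purified firefly luciferase at 100 ng per well in PBS; test concentration not given here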
Sequence of Luciferin 4-monooxygenase (Photinus pyralis) (P08659 whole entry, looked up): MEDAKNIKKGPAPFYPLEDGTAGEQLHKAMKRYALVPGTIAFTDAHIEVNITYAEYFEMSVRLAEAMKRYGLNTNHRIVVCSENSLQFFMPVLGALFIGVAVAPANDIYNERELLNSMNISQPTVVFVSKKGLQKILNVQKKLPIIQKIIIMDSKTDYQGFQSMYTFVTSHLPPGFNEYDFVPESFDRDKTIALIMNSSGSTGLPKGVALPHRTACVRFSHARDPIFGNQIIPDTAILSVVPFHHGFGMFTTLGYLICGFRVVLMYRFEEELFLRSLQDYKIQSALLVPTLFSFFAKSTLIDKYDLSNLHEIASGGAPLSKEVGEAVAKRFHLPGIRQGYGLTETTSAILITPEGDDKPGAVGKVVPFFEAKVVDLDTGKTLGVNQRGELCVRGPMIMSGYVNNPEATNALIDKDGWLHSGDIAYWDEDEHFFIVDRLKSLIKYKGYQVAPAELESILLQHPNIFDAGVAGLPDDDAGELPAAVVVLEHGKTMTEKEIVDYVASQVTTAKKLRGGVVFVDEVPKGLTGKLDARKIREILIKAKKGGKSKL

[10] = system: Wnt5a (protein binding on small-molecule microarray); assay: small molecules binding Wnt5a protein – biophysical, small-molecule microarray, 635/667 nm fluorescence, primary screen (AID 1142); settings: 635 nm fluorescence, higher = more signal;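 also: fluorescence read at 667 nm with signal to noise per printed feature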
[11] = ATP-based viability of Huh7 replicon cells – cell-based, CellTiter-Glo luminescence, basal, 48 h, cytotoxicity control for HCV replication inhibitor project, primary screen (AID 1143); settings: higher = more signal, called active from +8 up or from −8 down;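 also: Huh7 hepatoma cells carrying a hepatitis C replication reporter with no stimulus; test concentration not given here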
[12] = Pseudomonas biofilm growth suppression – PAO1 strain, BacTiter-Glo luminescence, LB-PBS, primary screen (AID 1144); settings: P. aeruginosa PAO1 biofilm, 12 h, higher = more signal
[13] = basal CRE-LacZ reporter activity in PC12 – cell-based, unstimulated, primary screen (AID 1145); settings: no forskolin, luminescence, 4.5 h, higher = more signal, called active from +8 up or from −8 down
[14] = forskolin-driven CRE-LacZ activity in PC12 – cell-based, CRE-LacZ reporter, forskolin-stimulated, primary screen (AID 1146); settings: luminescence, 4.5 h, higher = more signal, called active from +8 up or from −8 down;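 also: PC12 cells with 6xCRE LacZ reporter stimulated by forskolin 10 µM; beta-galactosidase reporter signal reflecting CREB driven transcription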
[15] = target: Streptavidin (Streptomyces avidinii) (UniProt P22629); assay: compounds binding control protein streptavidin – biophysical, small-molecule microarray, 635/667 nm fluorescence, artefact control for SMM compound annotation, primary screen (AID 1147); settings: higher = more signal;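 also: signal reflects streptavidin binding to arrayed compounds as a control protein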
Sequence of Streptavidin (Streptomyces avidinii) (P22629 whole entry, looked up): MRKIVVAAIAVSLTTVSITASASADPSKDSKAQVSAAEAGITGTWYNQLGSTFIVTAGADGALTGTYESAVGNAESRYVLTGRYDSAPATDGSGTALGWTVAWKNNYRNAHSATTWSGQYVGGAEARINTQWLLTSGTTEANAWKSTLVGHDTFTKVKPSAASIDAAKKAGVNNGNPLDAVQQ

[16] = probe aInhba binding on compound microarray – biochemical, small-molecule microarray, 635/667 nm fluorescence, primary screen (AID 1148); settings: higher = more signal;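 also: score merges 667nm spot fluorescence with signal-to-noise for antibody binding to printed compounds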
Torsin-1A (Homo sapiens) [17] = target: Torsin-1A (Homo sapiens) (UniProt O14656); assay: TOR1A wild-type binding on microarray – cell lysate, small-molecule microarray, lysate, 635/667 nm, primary screen (AID 1149); settings: COS7 hTOR1A-WT lysate, 635 nm fluorescence, higher = more signal
Sequence of Torsin-1A (Homo sapiens) (O14656 whole entry, looked up): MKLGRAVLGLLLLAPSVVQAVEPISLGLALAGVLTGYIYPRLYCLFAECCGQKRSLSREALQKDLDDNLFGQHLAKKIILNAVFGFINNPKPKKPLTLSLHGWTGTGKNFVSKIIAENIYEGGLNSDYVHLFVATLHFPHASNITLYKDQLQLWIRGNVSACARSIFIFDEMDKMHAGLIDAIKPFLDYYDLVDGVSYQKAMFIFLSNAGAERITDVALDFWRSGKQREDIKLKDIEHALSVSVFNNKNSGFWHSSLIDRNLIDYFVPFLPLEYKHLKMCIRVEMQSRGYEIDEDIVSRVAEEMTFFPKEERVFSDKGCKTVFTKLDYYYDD

Torsin-1A (Homo sapiens) [18] = target: Torsin-1A (Homo sapiens) (UniProt O14656); assay: torsin A mutant lysate binding on microarrays – cell lysate, small-molecule microarray, COS7 lysate, 635/667 nm fluorescence, primary screen (AID 1150); settings: COS7 hTOR1A mutant lysate, 635 nm fluorescence, higher = more signal;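 also: score pools 667 nm emission and signal to noise measuring lysate protein binding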
[19] = system: Sonic hedgehog protein (Shh); assay: Sonic hedgehog microarray binding compounds – biochemical, small-molecule microarray, 635/667 nm fluorescence, primary screen (AID 1151); settings: 635 nm fluorescence, higher = more signal;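 also: Shh protein binding to compounds spotted on small-molecule microarray slides; score combines spot fluorescence intensity with signal-to-noise across triplicate slides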

Row | Compound | composite z-score [1] | composite z-score [2] | composite z-score [3] | composite z-score [4] | composite z-score [5] | composite z-score [6] | z-score [7] | composite z-score (Lefty1) | composite z-score [8] | z-score [9] | composite z-score [10] | z-score [11] | z-score [12] | z-score [13] | z-score [14] | composite z-score [15] | composite z-score [16] | composite z-score (Torsin-1A (Homo sapiens) [17]) | composite z-score (Torsin-1A (Homo sapiens) [18]) | composite z-score [19]
1 | CCCC[C@@H]1C[C@H]1[C@@H](NC(=O)c1ccco1)c1ccc(Cl)cc1 | 1.26 | 1.2 | 0.998 | 0.939 | 0.0863 | -0.488 | 1.88 | -0.406 | 1.21 | 1.17 (inactive) | 0.202 | -2.63 (inactive) | 0.564 (inactive) | -0.561 (inactive) | 0.473 (inactive) | 2.09 | 0.306 | 0.104 | 0.481 | -0.292
2 | O=C1O[C@H](c2ccccc2)[C@H](c2ccccc2)N2[C@H]1[C@@H](C(=O)N1CCN(c3ncccn3)CC1)[C@]1(C(=O)Nc3ccc(C#CC4=CCCCC4)cc31)[C@H]2c1ccc(O)cc1 | 0.896 | 1.21 | 0.0908 | 0.756 | 0.792 | 0.357 | -0.48 | 0.497 | 0.605 | -0.0055 (inactive) | -0.019 | -2.01 (inactive) | -0.134 (inactive) | 0.155 (inactive) | -0.196 (inactive) | 1.08 | -0.0448 | 0.268 | 0.839 | 1.13
3 | C=CC[C@]1(C(=O)NCCCOC)N=C(c2ccc(OCCCO)cc2)O[C@H]1c1ccccc1N=[N+]=[N-] | 2.54 | 1.22 | 0.143 | 0.967 | 1.26 | 1.28 | 0.688 | -0.397 | 0.542 | -8.19 (active) | 0.485 | -2.57 (inactive) | -0.742 (inactive) | 2.14 (inactive) | -1.5 (inactive) | 1.39 | 0.611 | 0.0108 | 0.878 | -0.477
4 | C=CCNC(=O)[C@H]1[C@@H]2C(=O)O[C@@H](c3ccccc3)[C@@H](c3ccccc3)N2[C@@H](c2ccccc2OCCO)[C@]12C(=O)Nc1ccc(C#CC3=CCCCC3)cc12 | 0.971 | 1.17 | 0.26 | 0.783 | 1.16 | 1.21 | -0.856 | 0.681 | 0.394 | -1.19 (inactive) | 0.291 | -6.47 (inactive) | 1.64 (inactive) | 0.484 (inactive) | 1.05 (inactive) | 0.0808 | 0.0074 | 1.23 | 1.14 | 1.61
5 | CN1C(=O)C2C=CC(C(O)C3=C[C@H]4C[C@@H](C3)C4(C)C)N(Nc3ccccc3)C2C1=O (stereo not given in full) | 0.274 | 1.19 | 0.608 | 0.816 | 1.18 | 0.0364 | -0.838 | 0.446 | 0.782 | -0.179 (inactive) | 0.0737 | 0.435 (inactive) | -0.79 (inactive) | 0.812 (inactive) | 0.767 (inactive) | 0.186 | -0.0313 | -0.189 | 0.276 | 0.447
6 | O=C1[C@H]2C=C(Br)[C@H](C[C@@H]2OCCCCO)[C@@]12CO2 | -0.0684 | -0.123 | -0.14 | -0.0973 | 0.324 | 0.108 | 0.137 | 0.17 | 0.0889 | 0.469 (inactive) | -0.0251 | 0.722 (inactive) | 0.56 (inactive) | 0.22 (inactive) | 0.533 (inactive) | 0.0247 | 0.104 | 0.411 | 0.53 | 0.31
7 | COc1ccc([Si](C)(C)[C@@H]2[C@@H](CC(=O)N3Cc4ccccc4C[C@H]3CO)O[C@]3(C(=O)N(C)c4c(Br)cc(C)cc43)[C@H]2C)cc1 | 0.333 | 1.13 | 0.341 | 0.76 | 1.35 | 1.65 | 0.595 | 1.56 | 1.03 | -0.178 (inactive) | 0.251 | -5.91 (inactive) | -1.41 (inactive) | 6.12 (inactive) | 0.0739 (inactive) | 0.813 | -0.0645 | 1.01 | 1.19 | 2.14
8 | CN(C)C(=O)[C@@]1(Cc2ccccc2CN=[N+]=[N-])N=C(c2ccc(OCCCO)cc2)O[C@H]1c1ccccc1 | 2.77 | 1.18 | 0.995 | 0.941 | 0.761 | 1.34 | 0.0462 | -0.169 | 0.751 | 0.27 (inactive) | 0.522 | -2.54 (inactive) | 0.378 (inactive) | 0.629 (inactive) | -0.524 (inactive) | -0.154 | 0.7 | 0.209 | 0.681 | -0.221
9 | CCOC(=O)C[C@H]1[C@H](OC(=O)c2cc3ccccc3oc2=O)[C@@H](NC(=O)Cc2ccc(OC)cc2)c2cc(OCCCO)ccc2N1C(=O)c1ccccc1 | -0.0228 | 0.376 | -0.0962 | 0.367 | 0.371 | 0.382 | -1.01 | 0.248 | 0.318 | 0.589 (inactive) | 0.0687 | -3.21 (inactive) | -0.797 (inactive) | 4.1 (inactive) | -0.27 (inactive) | 0.308 | 0.0713 | 0.388 | 0.804 | 0.189
